Reference: publication PMC4878873

Target: COP9 signalosome complex subunit 4 (UniProt Q9BT78)
Assay: cross-link between two proteins; cross-linking mass spectrometry

Sequence of E3 ubiquitin-protein ligase RBX1, P62877 (P62877 whole entry): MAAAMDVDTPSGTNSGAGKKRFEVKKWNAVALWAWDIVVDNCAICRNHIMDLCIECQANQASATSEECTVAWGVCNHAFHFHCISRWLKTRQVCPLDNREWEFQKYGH

E3 ubiquitin-protein ligase RBX1, P62877
listed as a hit: yes
